According to PubChem BioAssay AID1159580 (chemical genetic matrix, 2015):
The whole screen tested about 5,500 compounds, of which about 2,000 (36%) were called active. Another 18% or so got no clear call; they are omitted. No stated cut-off is given here; in the data, active means normalized growth mostly below about 0.91 (no sharp cut-off); inconclusive means no clear call, values can overlap the other calls; inactive means mostly above about 0.92. The list shows a part of the results.

Test: chemical genetic growth profiling, strain panel (AID 1159580);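 further: tested at 20 µM; growth read once vehicle control cultures reached saturation at 30 °C; 1 = growth at the plate median or of vehicle wells; lower values mean less growth of the strain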
Conditions: S. cerevisiae deletion strains, growth OD

Measured: normalized growth

CCN(CC)CCNC(=O)c1ccc(NC(C)=O)cc1
inactive: locus YAL040C, strain CLN3, hits give low values 0.985 | locus YDR150W, strain NUM1, hits give low values 0.975 | locus YER002W, strain NOP16, hits give low values 0.969 | locus YGR078C, strain PAC10, hits give low values 0.985 | locus YGR229C, strain SMI1, hits give low values 1.01 | locus YHR030C, strain SLT2, hits give low values 0.999 | locus YHR079C, strain IRE1, hits give low values 1.03 | locus YJL095W, strain BCK1, hits give low values 1.02 | locus YJR066W, strain TOR1, hits give low values 0.971 | locus YLR113W, strain HOG1, hits give low values 1.03 | locus YMR307W, strain GAS1, hits give low values 1.01 | locus YNL175C, strain NOP13, hits give low values 0.983 | locus YNL183C, strain NPR1, hits give low values 0.959 | locus YNL197C, strain WHI3, hits give low values 0.984 | locus YNL224C, strain SQS1, hits give low values 1.01 | locus YOR083W, strain WHI5 (second series), hits give low values 0.979 | locus YOR231W, strain MKK1, hits give low values 1.04 | locus YPL256C, strain CLN2, hits give low values 1.08
